A selection: hits, their analogues and other compounds. The true share with any hit is near 32%.
PostGolgi yeast: phenotypic screen on post-Golgi transport, primary screen | post-Golgi transport phenotypic cell assay | inhibition, % at 10 µM | hit rate 0.9% among 98,000 | AID 739, 2007;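 note: yeast cells grown in 1536-well plates; yeast grown about 18 h at 30C before absorbance read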
CYP2C19 act: human CYP2C19 activators, primary screen, biochemical, luminescence; activation factor at 5 µM; Cytochrome P450 2C19 (Homo sapiens), P33261; AID 1025, 2008; 96,000 tested, under 10 active; recombinant CYP2C19, luciferin-H EGE luminescence; stronger effect = higher value; 0 = fully inhibited enzyme, 1 = untreated enzyme;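 active = activation factor of at least 2 at 5 µM in the primary screen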
CYP2C19 inhib: blockers of cytochrome P450 2C19 activity – biochemical, luminescence, ADME assay, primary screen; P33261; CYP2C19 Supersomes, luciferin-H EGE luminescence, 30 min; inhibition, % at 5 µM; hit rate 21% among 96,000;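 active = CYP2C19 inhibition above a set limit at 5 µM in the primary screen, cut at about 50% in these data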
PostGolgi ctrl: growth inhibition of yeast control strain, primary screen, counter-screen for post-Golgi transport modulator project; hit rate 5% among 98,000; efflux-deficient yeast background strain, growth absorbance A615, 16 h; inhibition, % at 10 µM
CYP2C9 inh: blockers of cytochrome P450 2C9 activity – biochemical, luminescence, ADME assay, primary screen. P11712. CYP2C9 Supersomes, luciferin-H conversion. inhibition, % at 5 µM. hit rate 20% among 96,000. AID 777, 2007;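 active = blocking of liver enzyme CYP2C9 beyond about 50% at 5 µM, limit read from the data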
Target sequence (P11712 whole entry, looked up): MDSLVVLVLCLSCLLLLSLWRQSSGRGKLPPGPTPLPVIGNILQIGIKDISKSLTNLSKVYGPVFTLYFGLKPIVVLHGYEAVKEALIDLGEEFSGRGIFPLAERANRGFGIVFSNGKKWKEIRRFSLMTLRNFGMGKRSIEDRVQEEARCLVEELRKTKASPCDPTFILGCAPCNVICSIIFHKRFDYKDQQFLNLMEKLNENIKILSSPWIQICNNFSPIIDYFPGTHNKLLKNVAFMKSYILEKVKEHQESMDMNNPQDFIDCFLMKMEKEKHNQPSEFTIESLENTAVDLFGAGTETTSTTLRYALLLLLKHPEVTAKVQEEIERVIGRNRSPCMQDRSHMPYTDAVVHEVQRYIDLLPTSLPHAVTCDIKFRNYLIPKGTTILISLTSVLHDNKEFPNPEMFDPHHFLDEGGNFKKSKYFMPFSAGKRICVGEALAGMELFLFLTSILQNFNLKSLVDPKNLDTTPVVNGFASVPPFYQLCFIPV
CYP2C9 activ: human CYP2C9 activators, primary screen, biochemical, luminescence. Cytochrome P450 2C9 (Homo sapiens), P11712. recombinant CYP2C9, luciferin-H conversion; stronger effect = higher value; factor 1 = untreated enzyme, 0 = blocked. activation factor at 5 µM. hit rate 1.4% among 96,000;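 active = activation factor of 2 or more for CYP2C9 at a 5 µM dose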
Large screens that a line does not name were inactive. Cut-off read from the data, not from the text of the source, unless noted: active = inhibition above about 30%; inactive = the rest.

COCCn1c(=O)[nH]c2cc(C(=O)NC(C)C)ccc2c1=O	none
O=c1[nH]nnc2sc3c(c12)CCCC3	none (no result: CYP2C19 act, CYP2C19 inhib, CYP2C9 inh, CYP2C9 activ)
COc1cccc(OC)c1C(=O)N1CCN(Cc2ccncc2)CC1	CYP2C19 inhib 78.3, CYP2C9 inh 62.6
COCCCNC(=O)Cn1ncc2c(=O)oc3ccccc3c21	none
CCOC(=O)N1CCC(NC(=O)c2cnn3cccnc23)CC1	none
CCOC(=O)C1CCCN(S(=O)(=O)c2c(C)c(C)cc(C)c2C)C1 (stereo not drawn)	CYP2C19 inhib 86.6
Cc1cc(C)cc(N(CC(=O)NCC2CCCO2)C(=O)CN2C(=O)COc3ccccc32)c1 (stereo not drawn)	none
COc1cc(-c2nnc(CSc3nc4ccccc4s3)o2)cc(OC)c1OC	CYP2C19 inhib 52.8, CYP2C9 inh 65.4
COC(=O)C(Cc1cnc(Cl)s1)(C(=O)OC)c1ccc([N+](=O)[O-])cc1[N+](=O)[O-]	CYP2C19 inhib 79.2, CYP2C9 inh 67.2
Cc1cc(C(=O)NCCC2=CCCCC2)no1	none
COCCN(Cc1cc2cccc(C)c2[nH]c1=O)C(=O)c1ccccc1	PostGolgi ctrl 35
CCN(CC)C(=O)C1CCCN(Cc2ccccc2C(F)(F)F)C1 (stereo not drawn)	CYP2C19 inhib 58
COc1ccc(NC(=O)CN2C(=O)C(C)Oc3ccccc32)c(OC)c1 (stereo not drawn)	CYP2C19 inhib 79.4
COCCN(CCOC)C(=O)CCn1c(=O)oc2ccccc21	none (no result: CYP2C19 act, CYP2C19 inhib, CYP2C9 inh, CYP2C9 activ)
O=c1c2cnn(-c3ccccc3)c2ncn1Cc1ccco1	CYP2C9 inh 50
c1ccc2c(CSCCc3ccncc3)cccc2c1	CYP2C19 inhib 97.0, CYP2C9 inh 93.7
CCOC(=O)C(NC(C)=O)C(OC(C)=O)c1cccc([N+](=O)[O-])c1 (stereo not drawn)	none
O=C1N=c2ccccc2=C1c1sc(=S)n(CC2CCCO2)c1O (stereo not drawn)	none
O=C(OC(C(=O)NCC1CCCO1)c1ccccn1)c1cccs1 (stereo not drawn)	none
CCOc1ccc(OCC)c(NC(=O)CN2CCN(c3cccc(C)c3C)CC2)c1	none (no result: CYP2C19 act, CYP2C19 inhib, CYP2C9 inh, CYP2C9 activ)
CCN(CC)C(=O)C1CCCN(Cc2ccc(F)c(F)c2)C1 (stereo not drawn)	CYP2C19 inhib 55
Cc1ccc2ccccc2c1Cn1c(-n2ccnc2)nc2c1c(=O)n(C)c(=O)n2C	CYP2C19 inhib 58
COC(=O)c1ccc(CSc2nnc(SCc3ccc(C(=O)OC)o3)s2)o1	CYP2C9 inh 58.7
Cc1cc(C)c2[nH]c(=O)c(CN(Cc3ccc4c(c3)OCO4)Cc3nnnn3C3CCCC3)cc2c1	CYP2C19 inhib 84, CYP2C9 inh 91
CN1C(=O)/C(=C/c2cn(CC(=O)N3CCCCC3)c3ccccc23)c2ccccc21	CYP2C19 inhib 75, PostGolgi ctrl 52, CYP2C9 inh 98
O=C(OCn1ncc(Br)c(Br)c1=O)c1c(F)cccc1F	PostGolgi yeast 57, CYP2C19 inhib 83
Cc1ccc(C(C)C)c(OCCn2c(=O)oc3ccccc32)c1	CYP2C19 inhib 92, CYP2C9 inh 82
CCn1cc(C(=O)NCc2ccccn2)c(=O)c2cc(S(=O)(=O)N3CCCCC3)ccc21	none
CCOC(=O)c1sc(NC(=O)CSc2nc(C)cc(-c3ccccc3)n2)c(C#N)c1C	none
Cc1ccc(-c2csc(N(CCc3ccccc3)C(=O)COc3ccccc3)n2)cc1	CYP2C19 inhib 61.5, CYP2C9 inh 98.5
COc1ccc(N(CC(=O)N2CCc3ccccc3C2)S(=O)(=O)c2c(C)nn(C)c2C)cc1	CYP2C19 inhib 91.1, CYP2C9 inh 64.4
O=C(CCSc1nc(-c2ccco2)cc(C(F)(F)F)n1)N1CCN(c2ccccn2)CC1	CYP2C19 inhib 86, PostGolgi ctrl 30, CYP2C9 inh 86
CC(=O)N(C)c1ccc(OCC(O)CN(Cc2ccco2)S(=O)(=O)c2ccc(C)cc2)cc1 (stereo not drawn)	CYP2C9 inh 80
COc1ccccc1N(C)S(=O)(=O)c1ccc(C(=O)NCC(C)C)cc1	CYP2C19 inhib 52, CYP2C9 inh 83
CCNS(=O)(=O)c1ccc(S(=O)(=O)N(Cc2ccccn2)C2CCCCC2)cc1	none
COC(=O)C(NC(=O)c1ccccc1)(Nc1nccs1)C(F)(F)F (stereo not drawn)	none
Cc1ccc(C(=O)NCC(=O)N2CCN(c3ncccn3)CC2)s1	CYP2C9 inh 72
CCOC(=O)CSc1nnc(Cn2nnc(-c3ccccc3)n2)n1C	none
CCCS(=O)(=O)N1CCCC(c2nc(-c3ccc(OC)cc3)no2)C1 (stereo not drawn)	CYP2C9 inh 82.1
CC(C)c1ccc(N2C(=O)CC(Sc3nc4ccccc4o3)C2=O)cc1 (stereo not drawn)	none
O=[N+]([O-])c1cc2c(cc1/C=N\NS(=O)(=O)c1ccccc1)OCO2	CYP2C9 inh 82
CCCCCC(=O)N1CCN(CCN=CC2=C(O)CC(c3ccc(OC)c(OC)c3)CC2=O)CC1 (stereo not drawn)	CYP2C9 inh 64
CN=c1sc2ccccc2n1CC(O)COc1ccccc1 (stereo not drawn)	CYP2C19 inhib 96, CYP2C9 inh 71
CCNC(=O)NC(=O)C(C)Sc1ccc2c(c1)OCCO2 (stereo not drawn)	CYP2C19 inhib 52.8
c1ccc(Cc2nnc3sc(-c4ccco4)nn23)cc1	CYP2C19 inhib 91
CN(C)CCNc1nc2c(c(=O)[nH]c(=O)n2C)n1CC(O)COc1ccc(Cl)cc1Cl (stereo not drawn)	none
CC(CN1CCOCC1)OC(=O)c1cccc(Br)c1 (stereo not drawn)	CYP2C19 inhib 60.0
Cc1ccc2nc3c(cc(C(N)=S)c(=N)n3CCCOC(C)C)c(=O)n2c1	CYP2C19 inhib 81
Cn1ncc(C#N)c1NC(=O)c1nn2cccnc2c1Cl	none
O=C(O)c1n[nH]c2c1CCCCC2	none
Cn1c(=O)c2c(ncn2CC(=O)OCc2ccccc2)n(C)c1=O	CYP2C9 inh 63.0
CC(C)(C)NC(=O)COC(=O)/C=C/c1ccccc1[N+](=O)[O-]	none
Cc1ccc(N(C(C)C(=O)N2CCCCC2)S(C)(=O)=O)cc1C (stereo not drawn)	CYP2C19 inhib 81.7
CCNc1nc(N)nc(Oc2ccc(OCc3ccccc3)nn2)n1	CYP2C19 inhib 76
Cn1c(C2=C(O)CN(c3ccc4c(c3)OCCO4)C2=N)nc2ccccc21	none
O=C(c1ccco1)N1CCCN(C(=O)c2ccco2)CC1	none
CC(OC(=O)C1=COCCO1)C(=O)Nc1ccc(Oc2ccccc2)cc1 (stereo not drawn)	none
O=C(CCS(=O)(=O)c1cccc2nsnc12)N1CC(=O)N(CCc2ccccc2)C(=O)C1	none
C#CCOC(=O)C(NC(=O)c1ccccc1)=C1CCCCC1	CYP2C9 inh 68
Nc1c(NCc2ccccc2)c2ccccc2oc1=O	CYP2C19 inhib 96.7, CYP2C9 inh 73.1
COC(=O)COc1ccc2c(-c3ccc(OC)cc3)cc(=O)oc2c1	CYP2C19 inhib 52
CN(CC(=O)Nc1nc2ccccc2s1)S(=O)(=O)c1ccc(Cl)cc1	PostGolgi ctrl 31
CC(=O)NC(C)C12CC3CC(CC(C(=O)O)(C3)C1)C2 (stereo not drawn)	none
